In PubChem BioAssay (NCI):
Compounds without any hit were thinned out: in the full panel of roughly 79,000, 15% have a hit. The source made the active and inactive calls. No stated cut-off is given here; in the data, active means growth inhibition above about 70%; inactive means the rest.

Test: NCI Yeast Anticancer Drug Screen. Data for the sgs1 strain (AID 173);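 further: 0% = growth of vehicle-only control cultures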
Conditions: S. cerevisiae sgs1 mutant, active compounds read high
Experimental: Growth inhibition of yeast strains with defined genetic alterations is measured as a screen for potential anti-cancer activity. Selected strains with alterations in DNA damage repair or cell cycle control were exposed to compounds and growth inhibition was measured relative to vehicle treated controls. The strain used in this assay is sgs1

Measured: growth inhibition

COc1ccc(/C=C2\CCc3ccccc3C2=O)cc1OC
inactive: at 1.2 µM -6% | at 3.7 µM -26% | at 11.0 µM -12% | at 33.0 µM 35%
active: at 100.0 µM 93%

COC(=O)C1(N2CCOCC2)CCC([C@@H](c2ccccc2)C(C)[N+](=O)[O-])C1 (stereo not given in full)
inactive: at 1.2 µM -1% | at 3.7 µM -1% | at 11.0 µM 1% | at 33.0 µM 7% | at 100.0 µM 49%

CN(C)N1C(=O)SCC(c2ccccc2)(c2ccccc2)C1=O
inactive: at 1.2 µM -1% | at 3.7 µM 1% | at 11.0 µM 4% | at 33.0 µM 20% | at 100.0 µM 34%

O=c1oc(C(C(F)(F)F)C(F)(F)F)nc2ccccc12
inactive: at 1.2 µM 26% | at 3.7 µM 39% | at 11.0 µM 40% | at 33.0 µM 43% | at 100.0 µM 46%

OC(c1ccc(Br)cc1)(c1cccs1)C1CC1 (stereo not given)
active: at 33.0 µM 95% | at 100.0 µM 95%
inactive: at 1.2 µM 17% | at 3.7 µM 29% | at 11.0 µM 57%

COc1ccc(CCN2C(=O)C=CC2=O)cc1OC
active: at 33.0 µM 98% | at 100.0 µM 98%
inactive: at 1.2 µM 1% | at 3.7 µM 5% | at 11.0 µM 38%

O=S(=O)(Oc1c(Cl)cc(Cl)cc1Cl)c1ccccc1
inactive: at 1.2 µM -3% | at 3.7 µM -1% | at 11.0 µM 11% | at 33.0 µM 22% | at 100.0 µM 11%

NCC(O)CSCc1ccc(Cl)cc1 (stereo not given)
inactive: at 1.2 µM -9% | at 3.7 µM 12% | at 11.0 µM -16% | at 33.0 µM 7% | at 100.0 µM 42%
